# UBC9 SUMO inh: inhibitors of human SUMOylation (UBC9). HTRF SUMOylation assay, SAE1/SAE2 + UBC9, in vitro. inhibition, % at 35 µM. hit rate 0.36% among 290,000. AID 2006; in the data active = inhibition above about 50%, passing the limit was not always enough; inconclusive = no clear call, values can overlap the other calls
# MLLE-PAM2 inh: inhibitors of microRNA-mediated deadenylation, human PABP1 MLLE binding | P11940 | GST-MLLE / FITC-PAM2 fluorescence polarization | inhibition, % at 20 µM | hit rate 0.36% among 360,000 | AID 588489; in the data active = inhibition above about 35%, passing the limit was not always enough;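 note: plate controls were DMSO wells with GST-MLLE for no effect and wells lacking GST-MLLE protein for full effect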
# Target sequence (P11940 whole entry, looked up): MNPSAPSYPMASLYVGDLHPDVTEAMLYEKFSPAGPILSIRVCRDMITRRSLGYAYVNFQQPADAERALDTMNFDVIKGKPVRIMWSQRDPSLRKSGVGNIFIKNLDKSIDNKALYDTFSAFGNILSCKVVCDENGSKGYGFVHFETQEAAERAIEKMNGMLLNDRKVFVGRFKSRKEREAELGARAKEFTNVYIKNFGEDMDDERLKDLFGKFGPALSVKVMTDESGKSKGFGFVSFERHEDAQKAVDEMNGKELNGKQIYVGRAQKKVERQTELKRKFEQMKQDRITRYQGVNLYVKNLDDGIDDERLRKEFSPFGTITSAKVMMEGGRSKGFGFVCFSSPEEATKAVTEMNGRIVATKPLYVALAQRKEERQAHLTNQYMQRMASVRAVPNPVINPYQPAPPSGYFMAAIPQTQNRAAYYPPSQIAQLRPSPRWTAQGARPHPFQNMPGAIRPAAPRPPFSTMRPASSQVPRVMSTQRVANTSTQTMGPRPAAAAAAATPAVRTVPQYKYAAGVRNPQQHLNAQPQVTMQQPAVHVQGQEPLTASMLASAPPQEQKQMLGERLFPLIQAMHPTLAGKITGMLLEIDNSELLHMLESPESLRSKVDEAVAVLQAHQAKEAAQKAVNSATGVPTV
# ALR H2O2 inh: inhibitors of human sulfhydryl oxidase ALR | hit rate 3.8% among 290,000 | purified ALR, DTT oxidation, H2O2 HRP-luminol luminescence | AID 485317 | inhibition, % (test concentration not listed);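 active = mean replicate inhibition above about 79%, with every replicate also reaching it, limit read from the data; inconclusive = only one of the two criteria met; inactive = mean below limit and not every replicate reaching it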
# eIF4H FP inh: inhibitors of RNA binding by human eIF4H; eIF4H fluorescence polarization binding assay; inhibition, % at 35 µM; hit rate 0.94% among 290,000; Q15056;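 note: calls also rest on retests at 20 µM and on dose response follow-up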
# PABP FP inh: blocks human PABP binding to poly(A) RNA. fluorescence polarization. inhibition, % at 35 µM. hit rate 1% among 290,000;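 note: calls also rest on retests at 20 µM and on dose response follow-up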
# Efflux pump inh: inhibitors of Candida antifungal efflux pumps expressed in yeast | inhibition, % at 10 µM | hit rate 0.44% among 330,000 | S. cerevisiae Candida pump triplex, Nile Red efflux;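 active = plate passing quality check with inhibition over a set limit, or well fluorescence over plate mean plus 4 SD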;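 note: Nile Red retained in pooled yeast measured as flow cytometry median fluorescence; 0% = buffer negative control and 100% = Enniatin B positive control; higher means more Nile Red kept so more efflux inhibition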
# * marks the source's active call; other numbers are inactive results; ? = inconclusive; . = no result given. Hits are enriched below; roughly 4.7% of the tested compounds scored in any of these assays. Unless noted, the rule behind the calls is not given here.
SMILES,UBC9 SUMO inh,MLLE-PAM2 inh,ALR H2O2 inh,eIF4H FP inh,PABP FP inh,Efflux pump inh
CCCCNC(=O)c1cccnc1SCC(=O)Nc1ccccc1OC,6,7,-2,-10,2,0
c1ccc(Nc2c(-c3ccco3)nc3ccccn23)cc1,16,7,98*,39,-2,0
CC(=O)Nc1cccc(-c2csc(Nc3ccc(Cl)cn3)n2)c1,0,-1,98*,5,-6,0
C=CCOC(=O)C(C#N)c1nc2ccccc2nc1N1CCN(Cc2ccccc2)CC1 (stereo not given),87,0,-7,57*,73*,0
Cc1nn(C)c(C)c1S(=O)(=O)N(CC(=O)NC1CCCCCC1)c1ccc(C(C)C)cc1,9,-6,2,-3,-4,0
COCCn1c(=NC(=O)c2cc3ccccc3oc2=O)sc2cc(S(N)(=O)=O)ccc21,-3,4,2,9,4,0
CCN(CC)c1ccc(C(=O)N/N=C(\C)c2ccc(O)cc2)cc1,5,-4,94*,-33,-14,0
COc1ccccc1NC(=O)c1sc2nc(-c3ccco3)ccc2c1N,54*,-32,-4,49,40,1
CCOC(=O)CSC1=C(C#N)C(=O)NC(c2ccc(OC)cc2)S1 (stereo not given),30,38,98*,7,35,0
Cc1cc(C)cc(N(CC(=O)N2CCN(Cc3ccccc3)CC2)S(=O)(=O)c2c(C)noc2C)c1,5,-1,96*,-12,-2,0
NC(CSCc1ccccc1Cl)C(=O)O (stereo not given),4,17,58,3,-2,0
N#Cc1c(NC(=O)CSc2nnc(-c3ccco3)n2-c2ccccc2)sc2c1CCC2,22,-13,5,49,8,0
CC1=C(C(=O)N2CCN(c3cc(C)ccc3C)CC2)C2(CCC(C)CC2)OC1=O (stereo not given),4,.,.,6,4,.
CCOc1ccc(C=NNc2ccc(S(=O)(=O)Nc3ccccc3C(=O)O)cc2[N+](=O)[O-])cc1OC,.,-5,.,.,.,0
Cc1cc(C(=O)Nc2cccc3c2O[C@@H](CN(C)S(C)(=O)=O)[C@H](C)CN([C@@H](C)CO)C3=O)n(C)n1,.,5,.,.,.,0
Cc1cccnc1NC(=S)NC(=O)c1cccs1,-2,39*,.,-4,3,0
CC1C(=O)NN=C1C(=O)N/N=C/c1ccco1 (stereo not given),-5,-7,70,1,-2,0
C=CCn1c(N)c(C(=O)OCC)sc1=S,0,49*,99*,-13,-6,0
Cc1cc(C)nc(OC(C(=O)O)C(OCCc2ccccc2)(c2ccc(F)cc2)c2ccc(F)cc2)n1 (stereo not given),32,-6,-43,-10,2,0
COc1cc(/C=C/C(=O)c2cccc([N+](=O)[O-])c2)cc(OC)c1OC,-16,0,96*,-4,14,0
CCOc1ccc(NC(C)c2cc(Cl)ccc2O)cc1 (stereo not given),-7,8,99*,4,-8,0
O=C1[C@@H](Oc2ccccc2)[C@@H](c2cccnc2)N1c1ccccc1,.,-20,.,.,.,0
COCCNC(=O)c1c(N)n(CCCn2ccnc2)c2nc3ccccc3nc12,87*,-25,23,2,6,0
COc1ccc(Cc2nnc(NC(=O)c3ccccc3F)s2)cc1OC,93*,9,-6,?,?,0
Cc1ccc(NC(=O)CSc2ncc(S(=O)(=O)c3ccccc3)c(=O)[nH]2)cc1C,16,-2,100*,8,-4,0
SMILES,UBC9 SUMO inh,MLLE-PAM2 inh,ALR H2O2 inh,eIF4H FP inh,PABP FP inh,Efflux pump inh
COC(=O)CCNC(=O)c1ccc2nc(Cc3ccc(OC)c(OC)c3)oc2c1,12,7,-3,-3,1,0
CCC(=O)c1ccc(OCC(=O)NC2(C#N)CCCCC2)cc1,-11,-10,.,4,-10,0
O=C(COC(=O)c1ccc(O)cc1)NCc1ccc2c(c1)OCO2,1,-4,-3,-4,-14,0
Cc1onc(-c2ccccc2)c1-c1n[nH]c(=S)n1-c1ccccc1Cl,-4,-26,30,-15,1,0
Cc1c(N2C(=O)c3ccc4c5c(ccc(c35)C2=O)CC4)c(=O)n(-c2ccccc2)n1C,56*,3,-20,93*,71*,0
Cc1cccc(N=Nc2cnc(N)s2)c1,14,-33,99*,16,11,0
COc1ccc(OCc2nnc(SC(C)C(=O)Nc3ccc(N4CCOCC4)cc3)n2C)cc1 (stereo not given),.,-4,.,.,.,.
CCOc1ccccc1NC(=O)Nc1ccc(OC)nc1,-7,48*,-21,68,49*,0
COc1ccc(-n2c(=S)[nH]c3c(oc4ccccc43)c2=O)cc1,-4,17,93*,-1,-8,0
CC1CCN(CCc2nc3cc(NC(=O)COc4ccc(Cl)cc4)ccc3n2C)CC1,10,-18,0,-9,1,0
COc1ccc(CNC(=O)CN(C(=O)c2snc(C(N)=O)c2N)c2ccc(OC)c(OC)c2)cc1,1,-2,.,-2,3,0
C/C(=N/NC(=O)c1ccc(-c2ccccc2)cc1)c1cc(O)cc(O)c1,-1,-4,99*,-9,-1,0
O=C(CNC(=O)c1ccc(C(F)(F)F)cc1)NC1CC1,.,-7,0,.,.,0
COc1ccc(OC)c(C2C3=C(COC3=O)Nc3cc4c(cc32)OCO4)c1 (stereo not given),12,-8,99*,0,-3,0
CCC(c1nnc(SCC(=O)Nc2ccc(C(=O)Nc3ccccc3OC)cc2)o1)N(C)C (stereo not given),-17,-18,99*,-4,0,0
C[C@@H]1C(=O)N(c2ccccc2)[C@@H]1c1ccncc1,.,6,.,.,.,0
COc1ccc(CNc2ncccn2)cc1OC,-4,-8,-3,4,-2,0
Cc1ccc2nc(Nc3ccc(C)c(C)c3)c3nncn3c2c1,13,7,-9,2,-9,0
Nc1c(-c2ccccc2)nc(Cl)nc1-c1ccccc1,28,10,3,-6,-4,0
Cc1cc2nc3c(=O)[nH]c(=O)[nH]c3nc2c([N+](=O)[O-])c1N,76*,191,.,?,-3,.
O=C(CC1Sc2ncnn2C1=O)Nc1ccc(Cl)cc1 (stereo not given),-4,.,2,-1,-20,0
CN(C)C(=S)Oc1ccccc1-c1ccccc1OC(=S)N(C)C,3,-2,-15,0,4,0
Cc1ccc(/C=N/NC(=O)NC2CCCCC2)o1,-17,-18,-2,-14,-5,0
O=c1oc2ccccc2n1CSC1=NCCS1,-2,34,99*,-5,10,0
O=C1N=C(c2ccccc2)C(c2ccccc2)N1 (stereo not given),18,0,99*,2,-6,0
COc1ccc(C(=O)Nc2ccc(S(=O)(=O)NC(C)=O)cc2)cc1[N+](=O)[O-],19,-2,99*,-8,-20,0
Cc1ccc(NC(=O)CN2C(=O)S/C(=C/c3ccc(-c4cccc(C(=O)O)c4)o3)C2=O)cc1,81*,-18,.,57,35*,.
